The text below walks through data of ChEMBL document CHEMBL3988442, “University of Dundee, Small-Polar-MMV Screening Library” (2021).

Common to all, as to design: scale not given: direction of the effect not stated beside the values
Assay [1] addresses Protein translocase subunit SecA (Escherichia coli (strain K12)) (UniProt P10408). Briefly: Assay to Identify E. coli SecA ATPase Inhibitors. To be noted: 30 µM. It counts as functional.
In assay [2] the target is T1, Ubiquitin-activating enzyme e1, putative (Leishmania donovani (strain BPK282A1)) (UniProt E9BSI1).
T1 sequence (whole entry): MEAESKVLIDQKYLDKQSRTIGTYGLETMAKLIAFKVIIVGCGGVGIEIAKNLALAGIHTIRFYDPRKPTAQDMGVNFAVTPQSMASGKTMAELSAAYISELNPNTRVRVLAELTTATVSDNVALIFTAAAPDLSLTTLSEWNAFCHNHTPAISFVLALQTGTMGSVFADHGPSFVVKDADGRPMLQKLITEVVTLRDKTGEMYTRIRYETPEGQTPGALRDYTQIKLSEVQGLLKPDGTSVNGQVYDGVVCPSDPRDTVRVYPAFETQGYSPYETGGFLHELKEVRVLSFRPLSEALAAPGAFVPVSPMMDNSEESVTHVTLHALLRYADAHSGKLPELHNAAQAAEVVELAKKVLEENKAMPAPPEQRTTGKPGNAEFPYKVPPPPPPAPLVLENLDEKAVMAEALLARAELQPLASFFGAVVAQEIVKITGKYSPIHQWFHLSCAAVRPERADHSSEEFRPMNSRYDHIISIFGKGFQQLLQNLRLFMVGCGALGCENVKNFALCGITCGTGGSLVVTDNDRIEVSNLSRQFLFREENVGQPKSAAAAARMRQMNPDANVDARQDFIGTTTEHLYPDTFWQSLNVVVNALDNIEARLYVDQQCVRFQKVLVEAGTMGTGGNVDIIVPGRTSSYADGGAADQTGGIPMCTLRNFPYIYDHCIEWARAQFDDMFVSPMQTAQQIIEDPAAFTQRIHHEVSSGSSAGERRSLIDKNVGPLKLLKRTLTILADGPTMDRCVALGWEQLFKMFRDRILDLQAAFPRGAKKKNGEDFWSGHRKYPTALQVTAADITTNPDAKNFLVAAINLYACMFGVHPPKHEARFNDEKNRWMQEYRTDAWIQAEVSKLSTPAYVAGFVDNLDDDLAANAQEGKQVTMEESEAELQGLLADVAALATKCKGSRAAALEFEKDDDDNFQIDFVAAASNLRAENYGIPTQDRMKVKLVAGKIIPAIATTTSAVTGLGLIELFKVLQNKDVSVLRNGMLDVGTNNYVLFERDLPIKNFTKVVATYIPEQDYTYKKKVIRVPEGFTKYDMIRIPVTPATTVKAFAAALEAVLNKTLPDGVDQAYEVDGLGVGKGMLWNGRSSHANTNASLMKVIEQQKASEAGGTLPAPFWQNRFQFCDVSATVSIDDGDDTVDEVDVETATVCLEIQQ
As to the kind of experiment: Leishmania donovani Ubiquitin Activating Enzyme (LdE1). It counts as functional. The note with it: 30 µM.

The target in assay [3] is AMP-activated protein kinase, AMPK (Homo sapiens) (UniProt P54646+O43741+P54619+Q9UGJ0+Q9Y478+Q13131+Q9UGI9). As to the kind of experiment: AMP-dependent Kinase enzyme assay. An in vitro enzyme assay that detects ADP turnover that is directly proportional to AMPK activity. This uses naive AMPK that is activated during the assay with MK-8722. It counts as functional. To be noted: 30 µM.

Assay [4] has as its target Sialic acid-binding Ig-like lectin 9 (Homo sapiens) (UniProt Q9Y336). As to the kind of experiment: Hs-Siglec9 ALPHAscreen SOP 20170721. To be noted: 10 µM. (Bead proximity is the source of the signal in Alpha formats.)
Assay [5] has as its system Trypanosoma cruzi. As to the kind of experiment: Trypanosoma cruzi phosphomannomutase and mannose-1-phosphate guanylyltransferase assay. To be noted: 10 µM. It counts as functional.
The target in assay [6] is T2, Arginase-2, mitochondrial (Homo sapiens) (UniProt P78540).
T2 sequence (whole entry): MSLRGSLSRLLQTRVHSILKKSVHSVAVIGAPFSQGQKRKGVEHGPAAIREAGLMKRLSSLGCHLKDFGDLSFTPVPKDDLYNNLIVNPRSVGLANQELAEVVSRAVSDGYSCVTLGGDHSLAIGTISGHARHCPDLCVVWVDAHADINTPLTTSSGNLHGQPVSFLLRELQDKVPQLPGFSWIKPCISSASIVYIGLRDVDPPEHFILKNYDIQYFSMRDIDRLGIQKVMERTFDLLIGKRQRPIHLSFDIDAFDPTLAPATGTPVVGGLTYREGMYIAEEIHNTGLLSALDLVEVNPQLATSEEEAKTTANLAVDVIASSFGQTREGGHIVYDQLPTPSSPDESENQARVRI
As to the kind of experiment: in vitro enzyme assay to detect the production of urea directly proportional to the activity of Arginase II. Note: in the data most compounds retested in dose-response had high values. It counts as functional. The note with it: 33.3 µM.

For assay [7], the target named is T3, Proteasome subunit beta (Trypanosoma cruzi) (UniProt O96673).
T3 sequence (whole entry): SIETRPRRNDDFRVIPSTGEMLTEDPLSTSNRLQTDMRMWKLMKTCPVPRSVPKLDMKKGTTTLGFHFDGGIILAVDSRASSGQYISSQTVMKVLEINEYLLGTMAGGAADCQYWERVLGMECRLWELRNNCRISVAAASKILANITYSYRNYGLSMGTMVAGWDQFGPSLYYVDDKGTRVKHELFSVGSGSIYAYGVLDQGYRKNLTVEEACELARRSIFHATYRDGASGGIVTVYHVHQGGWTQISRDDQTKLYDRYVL
As to the kind of experiment: Trypanosoma cruzi proteasome chymotrypsin-like activity (TcProtChymo) assay. Note: in the data most compounds retested in dose-response had high values. The note with it: 9.37 µM. It counts as functional.

The species named for assay [8] is Homo sapiens. Briefly: To identify inhibition of the IFN signalling (Jak-Stat) pathway via expression of an eGFP reporter gene under the control of an IFN-stimulated response element (ISRE) containing MxA promoter. It counts as functional. To be noted: 30 µM. (In general: In a reporter assay the amount or activity of a reporter protein is the signal.)
For assay [9], the target named is T4, Tyrosyl-tRNA synthetase, putative (Trypanosoma cruzi (strain CL Brener)) (UniProt Q4DSP6).
T4 sequence (whole entry): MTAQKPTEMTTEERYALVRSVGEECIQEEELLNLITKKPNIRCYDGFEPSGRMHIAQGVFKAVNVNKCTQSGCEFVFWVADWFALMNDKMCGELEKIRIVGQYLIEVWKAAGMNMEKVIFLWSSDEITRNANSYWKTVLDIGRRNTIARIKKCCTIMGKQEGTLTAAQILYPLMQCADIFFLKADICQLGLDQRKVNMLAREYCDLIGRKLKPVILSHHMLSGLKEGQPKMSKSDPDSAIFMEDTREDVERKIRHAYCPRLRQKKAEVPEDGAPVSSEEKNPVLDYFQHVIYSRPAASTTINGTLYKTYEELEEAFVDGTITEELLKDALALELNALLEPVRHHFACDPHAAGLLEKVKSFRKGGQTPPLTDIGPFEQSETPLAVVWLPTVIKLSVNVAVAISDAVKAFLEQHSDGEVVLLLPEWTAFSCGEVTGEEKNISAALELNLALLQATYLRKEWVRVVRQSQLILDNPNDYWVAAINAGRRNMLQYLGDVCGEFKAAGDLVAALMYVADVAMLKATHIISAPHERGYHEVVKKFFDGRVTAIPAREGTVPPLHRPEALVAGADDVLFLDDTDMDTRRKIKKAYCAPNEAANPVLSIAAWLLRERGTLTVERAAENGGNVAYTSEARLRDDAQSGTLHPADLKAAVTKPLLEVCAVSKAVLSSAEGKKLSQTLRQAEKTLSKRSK
As to the kind of experiment: Trypanosoma cruzi tyrosyl tRNA synthetase (TcYRS) _High Tyrosine SOP. Note: in the data most compounds retested in dose-response had high values. The note with it: 30 µM. The assay is classed as functional.

Assay [10] has as its target T4, Tyrosyl-tRNA synthetase, putative (Trypanosoma cruzi (strain CL Brener)). As to the kind of experiment: Trypanosoma cruzi tyrosyl tRNA synthetase (TcYRS) SOP. It counts as functional. The note with it: 30 µM.
Assay [11] addresses Chromo domain-containing protein 1 (Saccharomyces cerevisiae (strain ATCC 204508 / S288c) (Baker's yeast)) (UniProt P32657). Briefly: ScCHD-1 Enzyme Inhibition Assay. Note: in the data most compounds retested in dose-response had high values. The assay is classed as functional. To be noted: 30 µM.

For some of these results: Measured potencies and affinities stand elsewhere.

Chain of Protein translocase subunit SecA (Escherichia coli (strain K12)) (P10408 whole entry): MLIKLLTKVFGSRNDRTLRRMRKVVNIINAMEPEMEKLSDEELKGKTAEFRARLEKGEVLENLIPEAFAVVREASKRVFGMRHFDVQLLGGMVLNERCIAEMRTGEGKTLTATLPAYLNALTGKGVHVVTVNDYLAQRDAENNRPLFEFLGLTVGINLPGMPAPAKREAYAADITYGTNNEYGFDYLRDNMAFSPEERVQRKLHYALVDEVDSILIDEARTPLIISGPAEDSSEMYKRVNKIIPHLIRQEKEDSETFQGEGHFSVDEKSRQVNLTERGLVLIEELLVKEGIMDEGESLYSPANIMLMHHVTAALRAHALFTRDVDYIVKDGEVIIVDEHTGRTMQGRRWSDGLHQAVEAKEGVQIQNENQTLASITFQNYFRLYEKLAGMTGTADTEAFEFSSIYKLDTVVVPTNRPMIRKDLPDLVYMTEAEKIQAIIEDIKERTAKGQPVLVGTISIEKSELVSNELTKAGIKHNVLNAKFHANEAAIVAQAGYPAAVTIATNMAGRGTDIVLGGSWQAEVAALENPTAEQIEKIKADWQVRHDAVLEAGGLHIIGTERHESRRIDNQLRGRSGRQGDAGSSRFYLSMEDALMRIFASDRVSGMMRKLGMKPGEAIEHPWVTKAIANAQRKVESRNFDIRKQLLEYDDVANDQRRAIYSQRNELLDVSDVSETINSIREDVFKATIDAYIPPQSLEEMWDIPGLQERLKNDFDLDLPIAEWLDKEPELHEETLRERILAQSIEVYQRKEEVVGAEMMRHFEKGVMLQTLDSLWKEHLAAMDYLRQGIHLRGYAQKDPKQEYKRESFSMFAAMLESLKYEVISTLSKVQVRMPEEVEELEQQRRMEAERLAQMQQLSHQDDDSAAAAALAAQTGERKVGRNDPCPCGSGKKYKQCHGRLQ
Chain of Chromo domain-containing protein 1 (Saccharomyces cerevisiae (strain ATCC 204508 / S288c) (Baker's yeast)) (P32657 whole entry, the tested form may be a part): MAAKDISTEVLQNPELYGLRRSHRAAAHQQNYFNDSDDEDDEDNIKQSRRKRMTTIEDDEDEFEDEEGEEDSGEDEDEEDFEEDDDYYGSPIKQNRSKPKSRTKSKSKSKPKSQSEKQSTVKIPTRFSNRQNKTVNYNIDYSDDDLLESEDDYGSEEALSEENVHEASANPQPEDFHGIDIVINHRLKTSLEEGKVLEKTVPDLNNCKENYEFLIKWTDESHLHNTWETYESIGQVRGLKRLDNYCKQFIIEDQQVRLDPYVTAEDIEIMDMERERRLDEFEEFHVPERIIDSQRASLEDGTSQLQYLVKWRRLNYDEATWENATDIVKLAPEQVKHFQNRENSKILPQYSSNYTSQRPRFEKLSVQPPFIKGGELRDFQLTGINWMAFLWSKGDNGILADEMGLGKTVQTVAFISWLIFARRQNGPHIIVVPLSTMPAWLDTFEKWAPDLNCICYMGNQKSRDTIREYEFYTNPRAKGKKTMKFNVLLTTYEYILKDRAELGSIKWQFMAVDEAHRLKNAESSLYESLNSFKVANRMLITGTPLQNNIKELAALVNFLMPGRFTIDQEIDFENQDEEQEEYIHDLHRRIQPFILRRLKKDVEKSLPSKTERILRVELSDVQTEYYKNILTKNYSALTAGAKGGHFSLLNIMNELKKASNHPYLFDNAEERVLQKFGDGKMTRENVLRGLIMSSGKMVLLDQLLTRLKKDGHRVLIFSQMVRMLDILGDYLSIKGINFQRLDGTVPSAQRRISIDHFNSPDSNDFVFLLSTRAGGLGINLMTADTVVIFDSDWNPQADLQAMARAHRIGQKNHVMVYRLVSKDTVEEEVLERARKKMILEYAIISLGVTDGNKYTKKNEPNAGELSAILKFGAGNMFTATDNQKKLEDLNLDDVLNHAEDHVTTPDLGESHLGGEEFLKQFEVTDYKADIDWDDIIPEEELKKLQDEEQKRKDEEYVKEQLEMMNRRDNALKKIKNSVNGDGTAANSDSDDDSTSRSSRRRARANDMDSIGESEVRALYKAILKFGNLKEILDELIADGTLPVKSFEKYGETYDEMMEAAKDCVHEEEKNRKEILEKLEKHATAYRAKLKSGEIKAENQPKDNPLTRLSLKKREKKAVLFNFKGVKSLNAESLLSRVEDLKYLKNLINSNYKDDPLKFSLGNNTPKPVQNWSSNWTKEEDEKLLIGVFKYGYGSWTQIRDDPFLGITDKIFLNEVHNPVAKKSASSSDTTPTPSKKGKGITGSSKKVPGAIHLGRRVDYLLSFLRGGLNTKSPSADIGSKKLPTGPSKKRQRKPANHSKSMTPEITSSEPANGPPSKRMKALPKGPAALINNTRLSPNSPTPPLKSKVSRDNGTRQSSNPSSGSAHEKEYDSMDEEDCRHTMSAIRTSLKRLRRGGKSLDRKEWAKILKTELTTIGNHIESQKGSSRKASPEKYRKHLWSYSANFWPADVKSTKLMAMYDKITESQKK
Chain of Sialic acid-binding Ig-like lectin 9 (Homo sapiens) (Q9Y336 whole entry): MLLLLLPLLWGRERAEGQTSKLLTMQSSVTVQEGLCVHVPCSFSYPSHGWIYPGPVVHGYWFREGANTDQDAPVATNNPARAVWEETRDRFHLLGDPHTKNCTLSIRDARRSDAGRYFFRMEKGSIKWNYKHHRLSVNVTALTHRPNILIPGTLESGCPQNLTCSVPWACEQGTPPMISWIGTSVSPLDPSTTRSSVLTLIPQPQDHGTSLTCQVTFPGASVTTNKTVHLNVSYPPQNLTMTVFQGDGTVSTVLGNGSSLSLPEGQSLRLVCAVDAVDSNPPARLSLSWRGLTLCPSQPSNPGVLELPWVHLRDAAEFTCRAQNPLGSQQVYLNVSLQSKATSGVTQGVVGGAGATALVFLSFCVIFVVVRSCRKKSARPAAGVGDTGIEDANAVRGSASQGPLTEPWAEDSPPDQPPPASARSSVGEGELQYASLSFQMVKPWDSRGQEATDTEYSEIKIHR

Turning to `CN(C)C(=O)CC1CC2(CCN(c3ncccn3)CC2)c2ccccc21` (stereo unspecified), the Percent Effect in [1] is -7.49%; in assay [2] it was 5.41%; in [3], 5.36%; in [4] it was -1.25%; in [5], 3.32%; in assay [6], 2.92%. Moreover, the Percent Effect in [7] is 4.14%; in assay [8], 6.8%; in [9], 5.94%; in assay [10] it was 3.66%; in assay [11] it was -4.19%.
In the case of `CC(C)CN1CCC(c2nc3c([nH]2)CC(C)(C)CNC3=O)C1` (stereo unspecified), the Percent Effect is 3.37% in assay [1]; 8.11% in assay [2]; -3.98% in [3]; 5.96% in [4]; 3.67% in assay [5]; 16.2% in assay [6]. Further, the Percent Effect in [7] is 10.5%; in assay [8] it was 19.8%; in [9], 5.82%; in assay [10], 19.5%; in assay [11] it was -2.21%.
With `NC(=O)c1ccc2c(c1)nc1n2CCN(Cc2ccco2)C1`, the Percent Effect in assay [1] is -3.62%; in [2], 21.1%; in assay [3], 5.96%; in assay [4] it was 1.24%; in [5], 3.02%; in [6], -2.37%. Also, the Percent Effect in assay [7] came to 9.49%; in assay [8] it was 1.88%; in assay [9] it was 5.32%; in assay [10], 5.2%; in assay [11] it was 34.5%.
Turning to `CCc1noc(CN2CCCN(C(N)=O)CC2)n1`, the Percent Effect in assay [1] was -0.23%; in assay [2], 0%; in assay [3] it was 5.45%; in assay [4], 11.3%; in assay [5], -6.7%; in assay [6], 4.94%. For the same molecule, the Percent Effect in [7] was 5.98%; in [8] it was 21.4%; in assay [9], -1.48%; in assay [10] it was -8.86%; in [11] it was -6.21%.
For the molecule `CC1Cc2ccccc2N1Cc1occc1C(=O)OCC(N)=O` (stereo unspecified), the Percent Effect was -4.31% in [1]; 11% in assay [2]; 7.16% in [3]; 10.7% in assay [4]; 4.56% in assay [5]; -3.99% in assay [6]. Moreover, the Percent Effect in assay [7] is 5.91%; in [8] it was 17%; in assay [9], 8.33%; in assay [10] it was 13.6%; in assay [11], -3.53%.
In the case of `CC(C)c1noc(C(C)N2CCN(CCN3CCCC3=O)CC2)n1` (stereo unspecified), the Percent Effect is -5.03% in [1]; 5.41% in assay [2]; -10% in assay [3]; 9.09% in [4]; -2.17% in [5]; 1.6% in assay [6]. In addition, the Percent Effect is -1.62% in [7]; 9.64% in assay [8]; 1.48% in assay [9]; 1.24% in assay [10]; 0.594% in [11].
As for `OCCC1CN(C2CCC2)CCN1C1CCCC1` (stereo unspecified), the Percent Effect in assay [1] was -3.14%; in [2], -1.39%; in [3], -6.25%; in assay [4] it was -1.98%; in assay [5] it was 7.87%; in [6] it was -1.77%. Moreover, the Percent Effect is 2.28% in assay [7]; -37% in assay [8]; 1.05% in assay [9]; 7.69% in assay [10]; 3.1% in assay [11].
On to `Cc1noc([C@H]2C[C@H]3OCC[C@H]3N(S(=O)(=O)C3CC3)C2)n1`, for which the Percent Effect in assay [1] was 0.988%; in assay [2], 11%; in assay [3], -4.86%; in assay [4], 7.79%; in assay [5] it was -1.19%; in assay [6], -1.6%. The Percent Effect in assay [7] was 16.7%; in assay [8], 3.43%; in assay [9], 9.38%; in assay [10], 18.5%; in assay [11], -0.433%.
For the molecule `O=C(c1ccccn1)N1CCc2nc(-c3cnccn3)nc(O)c2C1`, the Percent Effect in [1] is 0.65%; in assay [2] it was 12.2%; in assay [3] it was 8.6%; in assay [4] it was 0.354%; in assay [5], -3.36%; in assay [6] it was -0.232%. Further, the Percent Effect in assay [7] was 11.7%; in assay [8], 14.4%; in assay [9] it was 4.3%; in assay [10], 14.3%; in [11] it was -12.2%.
Take `Cc1ccc(-c2ncc(C(=O)NCCS(N)(=O)=O)s2)c(C)c1`: the Percent Effect was -7.16% in assay [1]; 5.41% in [2]; -2.36% in assay [3]; 0.84% in assay [4]; -5% in assay [5]; -3.61% in assay [6]. Further, the Percent Effect in assay [7] is 9.55%; in assay [8], 21.4%; in assay [9], 0.493%; in [10] it was -1.24%; in assay [11] it was -4.18%.
With `Cc1noc(C(C)C)c1C(=O)NCc1cccc(N(C)C)c1`, the Percent Effect in [1] is -7.07%; in [2] it was 18.2%; in [3] it was -6.12%; in assay [4] it was -1.43%; in assay [5] it was -6.74%; in assay [6] it was -2.49%. The Percent Effect was 8.28% in assay [7]; 33% in [8]; 4.85% in [9]; 9.76% in assay [10]; -8% in [11].
